Consider 25 compounds from PubChem BioAssay AID1851 (National Center for Advancing Translational Sciences (NCATS), 2009).

In all, about 16,000 compounds went through this assay and about 5,700 (36%) were called active. Not shown: some 24% with an inconclusive outcome. Calls come from the whole dose curve; as a rule, active = well fitted curve in the direction sought with a large enough effect; inconclusive = small, poorly fitted or top-dose-only effect, or effect the other way; inactive = no such curve, though single readings can be large or run the other way. This is one part of the list.
% is set by controls: 0 for no effect and ±100 for the full control effect.

In the experiment the target is Cytochrome P450 1A2 (Homo sapiens) (UniProt P05177). The experiment is described as follows: Cytochrome panel assay with activity outcomes. Conditions: recombinant CYP, pro-luciferin dealkylation, luminescence, p450-cyp1a2; series mostly up to 57.1 µM; activity, negative = inhibition: at the top concentration.
Cytochrome P450 1A2 (Homo sapiens), sequence (P05177 whole entry, looked up): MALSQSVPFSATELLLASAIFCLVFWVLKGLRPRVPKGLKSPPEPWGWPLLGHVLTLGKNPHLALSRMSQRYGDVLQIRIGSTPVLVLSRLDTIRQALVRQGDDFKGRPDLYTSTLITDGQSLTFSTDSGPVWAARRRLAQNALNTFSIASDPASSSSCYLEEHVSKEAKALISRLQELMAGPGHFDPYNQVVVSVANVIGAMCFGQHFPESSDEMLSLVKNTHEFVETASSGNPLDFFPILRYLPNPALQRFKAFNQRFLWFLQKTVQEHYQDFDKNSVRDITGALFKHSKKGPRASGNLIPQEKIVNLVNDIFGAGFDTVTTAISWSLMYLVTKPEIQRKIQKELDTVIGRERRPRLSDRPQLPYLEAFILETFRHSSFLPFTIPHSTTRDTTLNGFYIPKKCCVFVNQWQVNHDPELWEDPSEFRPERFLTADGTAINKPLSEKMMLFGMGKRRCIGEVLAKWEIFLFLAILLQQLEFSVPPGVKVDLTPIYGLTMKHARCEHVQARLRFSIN
Turning to `CC(C)CSC[C@@H]1O[C@H](n2cnc3c(N)nccc32)[C@H](O)[C@@H]1O`, the activity, negative = inhibition is 3.41% [at 11.4 µM] (inactive).

Take `COc1ccc(N2CCN(C(=S)Nc3cc(C)ccc3C)CC2)cc1`: the “activity, negative = inhibition” value was -5.94% (inactive).

Regarding `CO[C@]1(C2=NCCN2)COc2ccccc2O1`, the “activity, negative = inhibition” value is -19% (inactive).

With `CCOc1ccc(C(=O)Nc2ccc(Cl)cn2)cc1Cl`, the AC50 is 1.26 µM (active).

Regarding `CN[C@H]1[C@@H](O[C@@H]2[C@H](O[C@@H]3[C@@H](O)[C@@H](O)[C@@H](N=C(N)N)[C@@H](O)[C@@H]3N=C(N)N)O[C@H](C)[C@@]2(O)C=O)O[C@@H](CO)[C@@H](O)[C@H]1O`, the activity, negative = inhibition is -0.443% [at 25.6 µM] (inactive).

With `O=C1CC(=O)C(n2cncn2)C(c2cccc(Cl)c2)C1` (stereo not given), the “activity, negative = inhibition” value is 6.34% (inactive). For the compound `O=S(=O)(NCc1cc(-c2ccccc2Cl)no1)c1ccc(Cl)cc1`, the AC50 is 1 µM (active).

`CN(C(=O)c1c(O)c2ccccc2n(C)c1=O)c1ccccc1`: the “activity, negative = inhibition” value is -1.04% (inactive).

On to `COc1cccc(-c2cc(NCc3cccs3)ncn2)c1`, for which the AC50 is 1.26 µM (active).

For `O=C1NC(c2ccc(Br)cc2)Nc2sc3c(c21)CCC3` (stereo not given), the AC50 was 2.51 µM (active).

In the case of `Nc1ccc(S(=O)(=O)NCc2nccs2)cc1`, the “activity, negative = inhibition” value is -10.5% [at 2.29 µM] (inactive).

With `NS(=O)(=O)c1cc2c(cc1Cl)N[C@@H]([C@@H]1C[C@@H]3C=C[C@H]1C3)NS2(=O)=O`, the “activity, negative = inhibition” value is -19.7% (inactive).

Turning to `COC(=O)[C@@]1(Cc2ccc(F)cc2)[C@H]2c3cc(C(=O)N(C)C)n(Cc4ccc(C)c(F)c4F)c3C[C@H]2CN1C(=O)c1ccccc1`, the “activity, negative = inhibition” value was -11.2% (inactive).

The AC50 is the midpoint of the concentration-response curve, whichever way the signal moves.

With `CCOC(=O)Nc1nc(-c2ccccc2)c(C)s1`, the AC50 was 0.2 µM (active).

For `CC(C)OCCCn1c(=S)[nH]c2ncccc2c1=O`, the AC50 is 2.51 µM (active).

Consider `Cc1cc(Cl)ccc1OCC(=O)Nc1nc(N)nc(N)n1`, for which the activity, negative = inhibition is 2.06% [at 2.29 µM] (inactive).

As to `CCCCCC(=O)N1CCCC(c2nc(-c3ccc(OC)cc3)no2)C1` (stereo not given), the half-maximal activity concentration (AC50) was 3.16 µM (active).

On to `[Cu].[O-]/N=C1/C(=[OH+])Nc2ccccc21.[O-]Nc1c(O)[nH]c2ccccc12`, for which the activity, negative = inhibition was -20.1% [at 2.29 µM] (inactive).

As for `O=C(c1csnn1)N1CCC2(CC1)CN(C(c1ccccc1)c1ccccc1)C2`, the “activity, negative = inhibition” value is -12.6% (inactive).

For `C/C(=N\O)c1cccc[n+]1Cc1ccccc1`, the “activity, negative = inhibition” value was -0.979% [at 11.4 µM] (inactive).

As to `COC(=O)c1cc(NC(=O)N2c3ccccc3Sc3ccccc32)cc(C(=O)OC)c1`, the AC50 is 3.16 µM (active).

On to `COC(=O)C/C=C\[C@@H](C)[C@@H](/C=N\O[C@@H](C)CN1CCCc2nc(C)c(C)cc21)NS(=O)(=O)c1ccc(C)cc1`, for which the activity, negative = inhibition was -5.78% [at 11.4 µM] (inactive).

As to `COc1ccc(-c2nc3cnc(OC)nc3n(C)c2=O)cc1`, the AC50 is 2.51 µM (active).

On to `Cn1c(CNS(=O)(=O)c2ccc(Cl)cc2)n[nH]c1=S`, for which the “activity, negative = inhibition” value is -1.82% (inactive).

For the compound `O=C(COC(=O)c1cccnc1Nc1cccc(C(F)(F)F)c1)NCc1ccc2c(c1)OCO2`, the AC50 was 3.55 µM (active).
